According to the supplement of paper PMC10681739:

Tests used:
[1] = biological target: T1, ETS1 (UniProt P14921); assay: ETS1 binding intensity (PBM fluorescence), ETS1 alone (arbitrary fluorescence units); higher = stronger binding; conditions: ETS1 concentration 1 nM; RUNX1 concentration 0 nM
T1 sequence: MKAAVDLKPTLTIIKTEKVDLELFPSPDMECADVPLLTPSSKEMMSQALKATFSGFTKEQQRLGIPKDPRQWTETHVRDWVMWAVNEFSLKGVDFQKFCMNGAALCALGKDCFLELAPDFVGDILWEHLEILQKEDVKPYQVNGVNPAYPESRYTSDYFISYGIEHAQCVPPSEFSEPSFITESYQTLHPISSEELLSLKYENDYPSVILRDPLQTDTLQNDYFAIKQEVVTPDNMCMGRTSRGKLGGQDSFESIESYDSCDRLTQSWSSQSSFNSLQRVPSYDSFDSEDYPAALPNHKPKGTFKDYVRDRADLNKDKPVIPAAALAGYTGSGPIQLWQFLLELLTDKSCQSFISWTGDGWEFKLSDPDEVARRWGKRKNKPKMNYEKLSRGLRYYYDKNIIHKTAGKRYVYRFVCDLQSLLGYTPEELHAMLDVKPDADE

[2] = biological target: RUNX1 (UniProt Q01196); assay: RUNX1 binding intensity (PBM fluorescence), RUNX1 alone (arbitrary fluorescence units); higher = stronger binding; conditions: RUNX1 concentration 2 nM; ETS1 concentration 0 nM
Procedure: (§1)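 Cooperative gcPBM on 36-bp genomic probes with neighbouring ETS1 and RUNX1 sites. Recombinant human RUNX1 (2 nM) was incubated alone or with ETS1 (25 nM) and detected with anti-RUNX1 antibody plus Alexa488 secondary. Values are medians over 4 replicate spots; the RUNX1+ETS1 data were normalised to the RUNX1-only data. The probes sit in constant array flanks that are not printed.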

[3] = biological target: T1, ETS1; assay: ETS1 binding intensity (PBM fluorescence) in presence of RUNX1, normalised to ETS1-only experiment (arbitrary fluorescence units); higher = stronger binding; conditions: ETS1 concentration 1 nM; RUNX1 concentration 25 nM
[4] = biological target: RUNX1 (UniProt Q01196); assay: RUNX1 binding intensity (PBM fluorescence) in presence of ETS1, normalised to RUNX1-only experiment (arbitrary fluorescence units); higher = stronger binding; conditions: RUNX1 concentration 2 nM; ETS1 concentration 25 nM
Procedure: as §1
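Wherever RUNX1 binding intensity (PBM fluorescence) in presence of ETS1, normalised to RUNX1-only experiment is given: Full-length recombinant human ETS1 or RUNX1 bound to double-stranded 36-bp genomic probes on microarrays, detected by protein-specific primary antibody and Alexa488 secondary, spot fluorescence as median of four replicate spots.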
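Wherever RUNX1 binding intensity (PBM fluorescence), RUNX1 alone is given: Full-length recombinant human RUNX1 bound to double-stranded 36-bp genomic probes on a high-density microarray, scored as Alexa488 fluorescence per spot via anti-RUNX1 antibody, median of four replicate spots.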

RUNX1, sequence (Q01196 whole entry): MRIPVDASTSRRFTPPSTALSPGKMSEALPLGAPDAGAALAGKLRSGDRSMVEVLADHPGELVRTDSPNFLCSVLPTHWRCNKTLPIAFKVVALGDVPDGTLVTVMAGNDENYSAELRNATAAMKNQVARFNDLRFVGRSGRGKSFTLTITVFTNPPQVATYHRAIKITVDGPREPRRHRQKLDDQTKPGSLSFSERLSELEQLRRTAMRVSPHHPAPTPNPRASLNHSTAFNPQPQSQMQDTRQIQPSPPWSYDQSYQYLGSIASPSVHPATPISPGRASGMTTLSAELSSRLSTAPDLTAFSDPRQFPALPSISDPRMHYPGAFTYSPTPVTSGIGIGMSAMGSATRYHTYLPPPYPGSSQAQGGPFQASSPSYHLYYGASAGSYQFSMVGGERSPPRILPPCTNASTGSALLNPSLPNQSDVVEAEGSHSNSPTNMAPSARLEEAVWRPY

Sequence	ETS1 binding intensity [1]	RUNX1 binding intensity [2]	ETS1 binding intensity [3]	RUNX1 binding intensity [4]
ATTTAGGAGGAAGTTTCCAGTACCACAACCTCACAG	430	868	709	788
ATGGAAAGGAAGTCGGTGGGAAACCGCCTCAGCGGT	797	740	1020	1200
TGAGAGTAAAAAGGATGTGGTTTCCTTTCATTTTTT	1580	927	6790	2430
AACAGAGACCCGGAAGTTGTGGGACGAAGCCAGGAC	4960	810	6420	1260
GCCCCAGCCCCCGGATGTGGTGACAGAATCGATACT	3220	811	6050	4060
GTGGAAAGGAAATGTGTCATCTGTGGTTTGGTTTTA	645	1060	2110	1410
GCGAGGAGACAACTTCCTTTTGTGGTCTGACCCTGG	638	857	1590	1970
GGAACAGGAAAAGCCTCCGGCAGCCCCTGCGGGCGG	539	719	941	920
CTTAAATGGGAAATGTAGGTGTGGTTAAGTCACAAA	558	859	556	915
GGCAAACAGGAAACACTCCCAGGGCTGTGGGCTCCT	1550	727	1790	1150
GTGCCTCACCGCTTCCGGCGCTGCGGGATGACGTCA	2390	786	4720	7320
TTTACAGGAAATTACAGGGGTTAAACCAAACCACAA	986	941	1140	1820
GGGAGGCCCCATCCTGTGTGGCTGTGGCTTTTGCCT	414	653	451	1020
TTTCTCTTCCTGTTTCCACCCTGACCACAGCCAGCT	476	2930	1350	5140
GCCACCTCTTCCTGTGTTGCAAACCACAGGTCCACC	805	1600	1320	5050
CAGTGGCAGGAAGAGGTCAGAAACCACTCGTGGTGG	718	816	870	1100
GCCTCCTCCCATTTCCTCCATGTGGTCAATCCAGTT	459	2070	731	3860
GCGGCTGAGAACACAGGATGTGGCTTTTGGCAGATG	6080	674	12800	1680
CGAACGCCGGACGTTCTGGGCACGTGACCGCCACCC	643	863	1100	938

Sequence	ETS1 binding intensity [1]	RUNX1 binding intensity [2]	ETS1 binding intensity [3]	RUNX1 binding intensity [4]
AAACATCATAGGAAGTGGATTTTGTGGTGAGAGACA	1160	870	3880	1130
GGCGGCACTAGGCTTCCGCCTCACCGCAGTGGGGTT	362	855	845	1430
GACGGCCCCAGCGGAAGTGGTTGCCTTGGTTTGCGC	9920	734	10300	2190
ATGTCTTCCTGTACAGGAACTGGGTCCCAGCCGCAG	4120	745	4430	1510
AACGGACCCGGAAGGGGCAGGTCTTGTGGGCGGGTC	814	822	1420	904
GAAATCACATCCTTTTGCAAAACCACAGGTGTTTTG	409	1320	1500	3340
GCGCACTTCCGGGCTGGTGAACGCGGTGACGTCACC	1250	804	1210	1720
GTGTGCGTGAGAAGAGGAAGTGGTTAGGAAGACACA	4030	–	12200	1900
GTGTTTCCTCTTTGTTTTGGGGCTGTGGTTGCCACA	414	1330	600	3180
CCAGAGGGCGGAAGTGGGAGCTGCGACCGCGCTCCC	3670	690	6280	1880
GGGAACTGGGGAAGGGGATGTGGTAACCAGAACCAC	543	869	2600	1050
TTGTCACGTCCGGCACGCCGCGAACCGCAAGGAACC	571	–	1800	2720
CTTGTTCTATTTCCTGTTTGTGGTGAGTGACTGTCT	4300	–	8610	3140
GTCCCCGACTTCCGCTCTCGGTTGGTGGTTGGCTTT	2370	894	3430	2590
CATTGATCAAAGACAGGATGTGGTAACAGGCAGTTA	8340	760	39500	3100
GCTAAGAGCAGGAAATGATCTGGGAACCACCATCAC	2690	719	3070	918
TTGTGCTTCCTGCTCATGAGATTGCTAGCGGTTACT	491	803	707	1190
AGTTTCTCAGCTTCCTGTGTGGTTTTCTTGATCTGC	1480	1620	2630	4280
GCCCGGAAGCGCGACGCTGGAGCTGCGGGGTTACCA	773	–	887	882
